In assay [1] the test system is Plasmodium falciparum Sir2 (PF13_0152, Sir2A). The assay is described as follows: Plasmodium falciparum Sir2A binding compounds – biochemical, small-molecule microarray, 635 nm fluorescence, primary screen (AID 1098).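 Note: score merges spot fluorescence intensity with its signal-to-noise ratio.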 As to conditions: fluorescence 635 nm, higher = more signal.
Assay [2] can be described thus: probe aDKK1 binding to arrayed compounds – biochemical, biotinylated probe, 635/667 nm fluorescence, primary screen (AID 1099).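 Note: score merges 667nm spot fluorescence with signal to noise across triplicate slides.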 As to conditions: small-molecule microarray, higher = more signal.
The nature of assay [3]: probe aCHRDL2 binding to arrayed compounds – biochemical, biotinylated probe, 635/667 nm fluorescence, primary screen (AID 1100). The note with it: small-molecule microarray, higher = more signal.
Assay [4] is described as follows: change in splice reporter luminescence, either direction, cell-based, HEK293, spliceosome inhibition project, primary screen (AID 1101).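 Note: HEK293 cells carrying a splicing-competent luciferase reporter gene; test concentration not given here.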 The note with it: HEK293 splicing luciferase reporter, 24 h, higher = more signal, called active from +8 up or from −8 down. For orientation: Reporter assays use an easily measured gene product as a stand-in for the process of interest.

The target of assay [5] is Fibroblast growth factor 10 (Homo sapiens) (UniProt O15520). The assay is described as follows: compounds binding fibroblast growth factor 10 – biochemical, small-molecule microarray, 635 nm fluorescence, primary screen (AID 1102). The note with it: FGF10 binding, fluorescence 635 nm, higher = more signal.
Assay [6] deals with glycogen synthase kinase-3 (GSK3A per assay name; protocol says GSK3B). The assay is described as follows: compounds binding glycogen synthase kinase-3 – biochemical, small-molecule microarray, 635 nm fluorescence, GSK3A, primary screen (AID 1103). Note: the record names both GSK3A and GSK3B. The note with it: fluorescence 635 nm, higher = more signal.
For assay [7], the target named is Epidermal growth factor receptor (Homo sapiens) (UniProt P00533). The assay is described as follows: compounds binding epidermal growth factor receptor – biochemical, small-molecule microarray, 635 nm fluorescence, primary screen (AID 1104).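 Note: score merges 667 nm emission intensity with spot signal to noise over triplicate slides.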 The note with it: EGFR binding, higher = more signal.
Assay [8] has as its target Follistatin-related protein 3 (Homo sapiens) (UniProt O95633). Put plainly: compounds binding follistatin-related protein 3 – biochemical, small-molecule microarray, 635 nm fluorescence, primary screen (AID 1105).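 Note: score merges emission near 667 nm and signal to noise per printed spot across three slides.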 The note with it: FSTL3 binding, higher = more signal.
Assay [9] has as its target Dickkopf-related protein 1 (Homo sapiens) (UniProt O94907). Put plainly: small molecules binding DKK1 protein – biochemical, small-molecule microarray, 635 nm fluorescence scan, primary screen (AID 1106).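 Note: score merges emission near 667 nm with signal to noise over three replicate slides.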 As to conditions: higher = more signal.
Assay [10] concerns Inhibin beta A chain (activin A). Put plainly: small molecules binding activin A – biochemical, small-molecule microarray, 635 nm fluorescence scan, primary screen (AID 1107).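 Note: mouse activin A protein probed at 4.33 µg/mL on printed slides; score merges bound-protein fluorescence near 667 nm with spot signal-to-noise.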 As to conditions: INHBA, higher = more signal.
Assay [11] relates to Human papillomavirus type 1a protein E7 (residues 44-93). Put plainly: small molecules binding HPV E7 44-93 – biochemical, small-molecule microarray, residues 44-93, 635 nm fluorescence, primary screen (AID 1108).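 Note: E7 fragment applied at 1 µg/mL in TBST for 1 h at 4 C; score combines spot fluorescence with its signal to noise ratio.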 The note with it: fluorescence 635 nm, higher = more signal.
Assay [12] in a line: hepatitis C replication reporter changes, two-sided – Huh7 cells, luciferase reporter, HCV replication inhibitor project, primary screen (AID 1109).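 Note: huh7 hepatoma cells harbouring a luciferase neomycin HCV replicon reporter; luciferase luminescence as measure of HCV replicon replication; test concentration not given here.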 The note with it: Huh7 HCV replicon luciferase reporter, 48 h; higher = more signal.
Assay [13] addresses Left-right determination factor 2 (Homo sapiens) (UniProt O00292). Put plainly: small molecules binding LEFTY2 protein – biochemical, small-molecule microarray, 635 nm fluorescence scan, primary screen (AID 1110). The note with it: higher = more signal.
The target of assay [14] is Calmodulin-1 (Homo sapiens) (UniProt P0DP23). Put plainly: small molecules binding calmodulin-1 with EGTA – biochemical, small-molecule microarray, Cy5-labelled CALM1, profiling panel (AID 1111).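 Note: labelled calmodulin applied in Tris saline Tween buffer holding calcium plus EGTA and DTT.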 The note with it: Cy5-CALM1 binding fluorescence, higher = more signal.
The target is the same in assay [15]. Put plainly: small molecules binding Ca-loaded calmodulin-1 – biochemical, small-molecule microarray, Cy5-labelled CALM1, plus calcium, artefact control for SMM control-protein annotation, profiling panel (AID 1112).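 Note: score merges spot fluorescence with signal to noise from triplicate slides.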 The note with it: Cy5-CALM1 binding fluorescence, higher = more signal.
The nature of assay [16]: probe aWnt5a binding to arrayed compounds – biochemical, biotinylated probe, 635/667 nm fluorescence, primary screen (AID 1113).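 Note: score merges 667 nm fluorescence intensity with signal-to-noise per printed feature.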 The note with it: small-molecule microarray, higher = more signal.
Assay [17] is described as follows: probe aShh binding to arrayed compounds – biochemical, biotinylated probe, 635/667 nm fluorescence, primary screen (AID 1114).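 Note: probe is biotin-labelled aShh protein from a stem cell growth factor screen; measures binding of labelled protein to compounds printed on the slide; score merges feature fluorescence at 667 nm with signal-to-noise.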 As to conditions: small-molecule microarray, higher = more signal.
Assay [18] in a line: probe aNog binding to arrayed compounds – biochemical, biotinylated probe, 635/667 nm fluorescence, primary screen (AID 1115).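 Note: probe is biotinylated aNog protein used at 0.15 µg/mL for 1 h at 4 C; z-score combines 667 nm fluorescence of each spot with its signal to noise.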 As to conditions: small-molecule microarray, higher = more signal.
In assay [19] the target is Torsin-1A-interacting protein 1 (Homo sapiens) (UniProt Q5JTV8). The assay is described as follows: compound microarray binding of lysate hLAP1 – cell lysate, small-molecule microarray, COS7 lysate, 635/667 nm fluorescence, primary screen (AID 1116). The note with it: 635 nm fluorescence, higher = more signal.
Assay [20] addresses Alpha-bungarotoxin (Bungarus multicinctus) (UniProt P60615). Put plainly: compounds binding labelled alpha-BTX control protein – biochemical, small-molecule microarray, Alexa647 label, 635/667 nm fluorescence, artefact control for SMM control protein annotation, profiling panel (AID 1117). The note with it: alpha-BTX-A647 binding fluorescence, higher = more signal.

Activity calls are given as the source filed them.

Sequence of Torsin-1A-interacting protein 1 (Homo sapiens) (Q5JTV8 whole entry, looked up): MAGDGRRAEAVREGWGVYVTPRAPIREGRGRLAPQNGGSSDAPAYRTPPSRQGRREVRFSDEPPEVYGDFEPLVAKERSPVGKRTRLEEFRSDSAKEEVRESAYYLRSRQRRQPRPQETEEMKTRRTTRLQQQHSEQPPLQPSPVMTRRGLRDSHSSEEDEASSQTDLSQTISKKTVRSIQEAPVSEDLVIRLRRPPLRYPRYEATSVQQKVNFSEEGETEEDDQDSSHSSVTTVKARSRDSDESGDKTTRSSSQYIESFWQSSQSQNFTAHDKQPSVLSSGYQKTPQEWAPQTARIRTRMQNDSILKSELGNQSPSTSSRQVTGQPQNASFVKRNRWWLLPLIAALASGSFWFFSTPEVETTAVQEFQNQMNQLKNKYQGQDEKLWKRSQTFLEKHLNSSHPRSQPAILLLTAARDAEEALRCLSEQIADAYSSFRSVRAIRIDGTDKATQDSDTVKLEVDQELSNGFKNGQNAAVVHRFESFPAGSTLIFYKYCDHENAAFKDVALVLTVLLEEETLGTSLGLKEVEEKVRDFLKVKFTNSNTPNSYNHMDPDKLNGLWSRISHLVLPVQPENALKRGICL
Sequence of Follistatin-related protein 3 (Homo sapiens) (O95633 whole entry, looked up): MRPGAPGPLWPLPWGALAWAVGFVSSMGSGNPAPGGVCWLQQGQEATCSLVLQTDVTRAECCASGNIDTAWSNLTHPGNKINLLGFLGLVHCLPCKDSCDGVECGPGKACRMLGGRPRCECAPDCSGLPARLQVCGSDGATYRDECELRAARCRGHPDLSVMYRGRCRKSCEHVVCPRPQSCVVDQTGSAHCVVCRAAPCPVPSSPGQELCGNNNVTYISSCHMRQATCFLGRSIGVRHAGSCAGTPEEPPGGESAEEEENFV
Sequence of Left-right determination factor 2 (Homo sapiens) (O00292 whole entry, looked up): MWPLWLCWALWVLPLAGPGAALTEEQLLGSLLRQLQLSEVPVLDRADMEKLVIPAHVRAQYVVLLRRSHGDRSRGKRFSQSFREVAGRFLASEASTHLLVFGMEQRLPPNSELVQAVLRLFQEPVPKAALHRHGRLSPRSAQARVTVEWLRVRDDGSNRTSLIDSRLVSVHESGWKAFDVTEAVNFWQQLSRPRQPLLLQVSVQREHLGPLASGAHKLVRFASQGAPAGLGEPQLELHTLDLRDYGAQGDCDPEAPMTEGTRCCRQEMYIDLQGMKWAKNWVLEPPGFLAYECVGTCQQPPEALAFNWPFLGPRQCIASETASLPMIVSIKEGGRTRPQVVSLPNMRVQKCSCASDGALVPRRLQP
Sequence of Epidermal growth factor receptor (Homo sapiens) (P00533 whole entry, looked up): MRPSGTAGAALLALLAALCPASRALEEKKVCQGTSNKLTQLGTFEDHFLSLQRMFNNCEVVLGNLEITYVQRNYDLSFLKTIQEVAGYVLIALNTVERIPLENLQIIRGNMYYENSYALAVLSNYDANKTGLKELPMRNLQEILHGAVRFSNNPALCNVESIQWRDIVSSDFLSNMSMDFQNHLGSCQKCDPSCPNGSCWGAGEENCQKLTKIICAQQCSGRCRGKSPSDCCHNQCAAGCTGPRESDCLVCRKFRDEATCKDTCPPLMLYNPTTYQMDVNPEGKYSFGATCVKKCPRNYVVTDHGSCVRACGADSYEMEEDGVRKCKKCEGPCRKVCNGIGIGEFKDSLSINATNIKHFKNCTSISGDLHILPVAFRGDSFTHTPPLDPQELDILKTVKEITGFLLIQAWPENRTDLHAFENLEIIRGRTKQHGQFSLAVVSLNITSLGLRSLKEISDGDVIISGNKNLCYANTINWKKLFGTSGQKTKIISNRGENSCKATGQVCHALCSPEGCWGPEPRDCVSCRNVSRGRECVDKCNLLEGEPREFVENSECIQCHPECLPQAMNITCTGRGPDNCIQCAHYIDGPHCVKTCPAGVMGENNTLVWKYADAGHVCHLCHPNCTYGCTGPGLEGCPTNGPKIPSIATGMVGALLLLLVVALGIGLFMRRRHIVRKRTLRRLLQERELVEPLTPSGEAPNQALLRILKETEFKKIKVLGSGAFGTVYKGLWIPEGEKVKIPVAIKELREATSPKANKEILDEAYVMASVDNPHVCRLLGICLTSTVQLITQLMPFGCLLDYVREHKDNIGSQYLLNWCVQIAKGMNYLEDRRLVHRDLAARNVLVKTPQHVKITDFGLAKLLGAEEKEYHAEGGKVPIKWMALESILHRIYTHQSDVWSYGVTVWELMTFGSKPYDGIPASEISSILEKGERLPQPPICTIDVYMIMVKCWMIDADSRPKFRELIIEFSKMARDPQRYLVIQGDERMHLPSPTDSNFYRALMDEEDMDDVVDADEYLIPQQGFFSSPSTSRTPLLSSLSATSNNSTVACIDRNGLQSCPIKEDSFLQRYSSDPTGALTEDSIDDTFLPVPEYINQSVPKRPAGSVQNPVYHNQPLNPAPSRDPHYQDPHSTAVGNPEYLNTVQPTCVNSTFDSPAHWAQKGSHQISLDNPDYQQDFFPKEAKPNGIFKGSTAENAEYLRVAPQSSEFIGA
Sequence of Fibroblast growth factor 10 (Homo sapiens) (O15520 whole entry, looked up): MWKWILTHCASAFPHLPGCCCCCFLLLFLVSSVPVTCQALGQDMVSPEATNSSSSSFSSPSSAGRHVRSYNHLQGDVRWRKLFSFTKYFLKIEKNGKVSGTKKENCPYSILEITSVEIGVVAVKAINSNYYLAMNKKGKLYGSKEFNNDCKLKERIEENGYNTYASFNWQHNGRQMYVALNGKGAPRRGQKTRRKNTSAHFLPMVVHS
Sequence of Dickkopf-related protein 1 (Homo sapiens) (O94907 whole entry, looked up): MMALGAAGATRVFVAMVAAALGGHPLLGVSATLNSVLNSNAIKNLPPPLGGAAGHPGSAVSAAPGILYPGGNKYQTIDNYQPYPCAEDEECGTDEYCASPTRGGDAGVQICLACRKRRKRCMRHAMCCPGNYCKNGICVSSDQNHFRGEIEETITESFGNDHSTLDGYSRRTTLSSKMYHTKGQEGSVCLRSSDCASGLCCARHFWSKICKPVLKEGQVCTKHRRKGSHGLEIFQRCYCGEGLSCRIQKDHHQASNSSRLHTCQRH
Sequence of Alpha-bungarotoxin (Bungarus multicinctus) (P60615 whole entry, looked up): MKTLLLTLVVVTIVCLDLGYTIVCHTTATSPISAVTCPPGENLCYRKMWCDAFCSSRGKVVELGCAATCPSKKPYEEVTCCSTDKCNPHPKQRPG

Regarding `COC(=O)C(CC#Cc1ccc2c(c1)[C@]1(C(=O)N2)[C@H](c2ccc(OCCO)cc2)N2[C@H](c3ccccc3)[C@H](c3ccccc3)OC(=O)[C@H]2[C@@H]1C(=O)N1CCc2cc(OC)c(OC)cc2C1)C(=O)OC`, the composite z-score in assay [1] is 1.47; in assay [2] it was 0.508; in [3], 0.381; in assay [5], 1.4; in [6], 1.32; in assay [7] it was 0.485. The composite z-score in assay [8] came out at 1.41; in assay [9], 0.506; in assay [10], 1.18; in [11], 1.4; in assay [13] it was 0.459; in [14], 1.66. Further, the composite z-score in assay [15] is 0.236; in [16], 0.296; in [17] it was 0.191; in [18] it was -0.422; in assay [19], 1.58; in assay [20], 1.77. Also, the values for the z-score in assay [4] and in assay [12] were -0.369 (inactive) and -1.01, respectively.
With `N#Cc1ccc(NN2C(C(O)C(c3ccccc3)c3ccccc3)C=CC3C(=O)N(c4ccccc4)C(=O)C32)cc1` (stereo not given), the composite z-score in [1] is 0.793; in assay [2], 0.609; in assay [3], 0.725; in assay [5] it was 1.2; in assay [6], 1.28; in assay [7] it was -0.0158. Besides, the composite z-score in assay [8] was 0.864; in assay [9] it was -1.06; in [10], 0.0017; in [11], 1.46; in [13] it was 0.0908; in [14], 1.87. For the same molecule, the composite z-score in assay [15] was 0.609; in assay [16] it was 0.0768; in assay [17], 0.392; in assay [18], 1.72; in assay [19], 0.307; in [20], 1.91. Further, the z-score in assay [4] is -0.327 (inactive); in [12], -0.734.
For `COc1ccccc1CN1C(=O)c2ccccc2[C@@]2(Cc3ccccc3N(CC(C)C)C2=O)[C@@H]1c1ccc(CO)cc1`, the composite z-score in [1] was -0.327; in [2], -0.266; in [3], 0.124; in [5], -0.285; in assay [6], -0.882; in assay [7], -0.284. In addition, the composite z-score in [8] was -0.0344; in assay [9], 0.0603; in assay [10], 0.522; in assay [11], -0.461; in assay [13], -0.389; in assay [14] it was -0.235. Further, the composite z-score in assay [15] was -0.69; in assay [16] it was -0.091; in assay [17], -0.214; in assay [18], -0.175; in assay [19], -0.247; in assay [20], -0.257. Further, the z-score was -0.686 (inactive) in [4] and -0.785 in [12].
Take `COCCOC(=O)N1C(=O)[C@@]2(c3cc(C#CCC(C(=O)OC)C(=O)OC)ccc31)[C@H](c1ccccc1OCCO)N1[C@H](c3ccccc3)[C@H](c3ccccc3)OC(=O)[C@H]1[C@@H]2C(=O)N1CCN(c2ncccn2)CC1`: the composite z-score was 0.875 in [1]; 0.231 in assay [2]; 0.237 in assay [3]; 1.08 in assay [5]; 1.32 in assay [6]; 0.94 in assay [7]. The composite z-score in assay [8] was 1.45; in assay [9] it was 0.853; in [10], 1.14; in assay [11], 1.37; in assay [13] it was 0.755; in assay [14], 1.92. For the same molecule, the composite z-score in assay [15] came to 1.18; in assay [16], 0.102; in assay [17], 0.166; in [18], 0.277; in assay [19], 2.01; in assay [20], 0.771. The z-score was -0.397 (inactive) in assay [4] and -1.99 in [12].
As to `COC(=O)[C@@]1(Cc2ccccc2)[C@H]2c3cc(C(=O)N(C)C)n(Cc4ccsc4Br)c3C[C@H]2CN1C(=O)c1ccccc1`, the composite z-score in assay [1] was -0.0533; in [2], 0.894; in assay [3], 1.17; in assay [5], 1.02; in [6], 0.439; in assay [7], -0.354. Moreover, the composite z-score is 1.12 in assay [8]; -0.506 in assay [9]; 0.669 in assay [10]; 1.41 in [11]; -0.329 in assay [13]; 1.79 in assay [14]. Further, the composite z-score in [15] worked out at 0.463; in [16], 0.107; in assay [17], 0.342; in [18], 1.2; in assay [19] it was 0.905; in assay [20] it was 0.626. Also, the z-score was -1.3 (inactive) in [4] and -3.07 in assay [12].
On to `Cc1ccc(S[C@]2(C(=O)NCCCN(C)C)CC(=O)N(Cc3ccccc3C(F)(F)F)[C@@H]2c2ccc(CO)cc2)cc1`, for which the composite z-score is -1.14 in [1]; 0.631 in assay [2]; 0.95 in assay [3]; -0.904 in assay [5]; -0.761 in assay [6]; -0.636 in assay [7]. Also, the composite z-score in [8] was -1.47; in assay [9], -0.798; in assay [10] it was 0.94; in [11], -0.812; in assay [13] it was -1.89; in assay [14], -0.168. For the same molecule, the composite z-score in [15] was 0.0625; in assay [16] it was -0.0944; in assay [17], 0.0893; in assay [18], 0.216; in [19], 0.122; in [20], 0.266. Further, the z-score in assay [4] was 0.375 (inactive); in [12], -0.767.

Source of the values: PubChem BioAssay.
